In the library only some 12% were active in any assay of this set; here they are far more common.
PLK1 PBD inh: PLK1 (human) polo-box domain binding inhibition | Potency, µM, without a hit: max response, negative = inhibition, most hits filed as inhibitors | 360,000 tested, 2.8% active | Plk1 PBD binding of FITC phosphopeptide, fluorescence polarization | P53350; also: potency is read from the fitted curve at half-maximal effect; series mostly up to about 57 µM; % is scaled to controls: 0 for no effect and ±100 for the full control effect; nearly all actives have a fitted effect of over 65% in size
Target sequence (P53350 whole entry, looked up, the tested form may be a part): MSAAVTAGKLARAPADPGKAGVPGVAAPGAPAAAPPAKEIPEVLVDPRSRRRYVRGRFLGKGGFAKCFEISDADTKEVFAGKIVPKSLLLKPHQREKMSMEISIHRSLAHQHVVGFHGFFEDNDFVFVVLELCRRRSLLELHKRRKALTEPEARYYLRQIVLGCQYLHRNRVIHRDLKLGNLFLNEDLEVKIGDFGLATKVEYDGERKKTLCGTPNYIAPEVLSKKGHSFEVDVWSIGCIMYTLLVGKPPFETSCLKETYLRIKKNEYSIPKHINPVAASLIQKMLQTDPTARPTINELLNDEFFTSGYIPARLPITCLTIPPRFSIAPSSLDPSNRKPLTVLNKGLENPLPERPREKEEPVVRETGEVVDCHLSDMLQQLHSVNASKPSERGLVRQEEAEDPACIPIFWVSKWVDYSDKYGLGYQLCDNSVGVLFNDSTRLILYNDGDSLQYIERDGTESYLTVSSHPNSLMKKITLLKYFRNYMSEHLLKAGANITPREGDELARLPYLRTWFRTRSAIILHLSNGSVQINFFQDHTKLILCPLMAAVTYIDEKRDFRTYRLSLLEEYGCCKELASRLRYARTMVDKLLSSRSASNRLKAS
G9a inh: G9a (human) methyltransferase inhibition; Q96KQ7; G9a H3K9 monomethylation, AlphaScreen, 2 h; Potency, µM (doses to about 102 µM), for the others: at the highest dose activity, negative = inhibition, hits mostly inhibitors; 350,000 tested, 8.8% active; AID 504332; also: potency is read from the fitted curve at half-maximal effect; % is scaled to controls: 0 for no effect and ±100 for the full control effect; nearly all actives have a fitted effect of over 75% in size
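Chemiluminescent proximity detection of H3K9 monomethylation, read after 10 min bead incubation in the dark. Reaction: 20 nM G9a, 500 nM biotin-H3K9 peptide, 20 uM SAM cofactor, 2 h, room temperature, following 15 min enzyme-compound preincubation.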
HP1b chromo inh: inhibitors of HP1-beta chromodomain binding to methylated histone tails. P83916. AlphaScreen HP1-beta / biotin-H3K9me3 peptide binding. Potency, µM (series often up to 114 µM), for the others: at the highest dose activity change, negative = inhibition, most hits filed as inhibitors. 390,000 tested, 0.56% active. AID 540317; also: potency is read from the fitted curve at half-maximal effect; nearly all actives have a fitted effect of over 70% in size
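AlphaScreen: HP1-beta (50 nM) preformed 30 min with biotin-H3(1-18)K9me3 peptide (50 nM) in PBS pH 7.4, 0.01% Tween-20. Compound added for 30 min at RT, then streptavidin donor/nickel chelate acceptor beads (10 ug/mL) for 30 min.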
JMJD2A Tudor: blocks the human JMJD2A Tudor domain. O75164. AlphaScreen JMJD2A-Tudor / H3K4me3 peptide binding. Potency, µM (series often up to 114 µM), for the others: at the highest dose activity change, negative = inhibition, usual class: inhibitors. 390,000 tested, 4.4% active. AID 504339; also: potency is read from the fitted curve at half-maximal effect; % is scaled to controls: 0 for no effect and ±100 for the full control effect; nearly all actives have a fitted effect of over 50% in size
PI5P4K alpha inh: inhibitors of human PI5P4K alpha. 330,000 tested, 1.2% active. PI5P4Kalpha enzyme, ADP-Glo luminescence, 60 min; active compounds read low. AID 652105. P48426. max response, %; active = max response of -50% or lower; inconclusive = between -30% and -50%; inactive = -30% or higher; also: value at the top dose of about 77 µM; % is scaled to controls: 0 for no effect and ±100 for the full control effect
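Enzyme plus substrate dispensed, test compounds pinned in, then ATP (5 microM final) added. After 60 min at RT, ADP-Glo reagent 1 for 45 min and reagent 2 for 30 min preceded luminescence imaging.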
BAZ2B inh: inhibitors of human BAZ2B bromodomain | Q9UIF8 | AlphaScreen BAZ2B-H3K14Ac peptide displacement | Potency, µM (top dose mostly 114 µM), inactives show at the highest dose activity change, negative = inhibition, hits mostly inhibitors | 360,000 tested, 4.4% active | AID 504333; also: potency is read from the fitted curve at half-maximal effect; % is scaled to controls: 0 for no effect and ±100 for the full control effect; nearly all actives have a fitted effect of over 60% in size
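Protein-peptide AlphaScreen: BAZ2B 50 nM, b-H3K14Ac 50 nM, 1x PBS pH 7.4 + 0.01% Tween-20. Preincubation 30 min RT; cpd 30 min RT (top 110 uM); beads 20 min RT, light-protected.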
Numbers without * were called inactive; [ ] = another dose, or the depositor's remark. Unless noted, calls follow the shape of the dose curve; as a rule, active = well fitted curve in the direction sought with a large enough effect; inconclusive = small, poorly fitted or top-dose-only effect, or another doubt; inactive = no such curve, though single readings can be large; an effect the other way counts as inactive or inconclusive.

Results for O=c1c(-c2ccc([N+](=O)[O-])cc2)coc2c(O)c(O)ccc12 ?
PLK1 PBD inh: -12.2%; G9a inh: 8.91µM*; HP1b chromo inh: 2.1%; JMJD2A Tudor: -35.9%; PI5P4K alpha inh: -7.4; BAZ2B inh: 39.8µM*

Results for C/C=C\C=C/C(=O)Nc1cccc(C2=NOC3(C2)C[C@H](C(N)=O)N(C(=O)CC)C3)c1 (some centres not stated) ?
PLK1 PBD inh: -19.4%; G9a inh: inconclusive; HP1b chromo inh: -38.7%; JMJD2A Tudor: inconclusive; PI5P4K alpha inh: -4.1; BAZ2B inh: -0.4%

Results for N#Cc1c(-n2cccc2)cccc1-n1cccc1 ?
PLK1 PBD inh: -9.3%; G9a inh: inconclusive; HP1b chromo inh: -35.1%; JMJD2A Tudor: inconclusive; BAZ2B inh: 50.1µM*

Results for CN1CCN(C(=O)CSc2nnc(COc3ccccc3)o2)CC1 ?
PLK1 PBD inh: inconclusive; G9a inh: 39.8µM*; HP1b chromo inh: 14.5%; JMJD2A Tudor: -6.0%; PI5P4K alpha inh: 0.1; BAZ2B inh: -2.4%

What do the screens show for `O=C(NCCCc1nc2ccccc2n1Cc1ccccc1Cl)C1CCCCC1`?
G9a inh: -1.7%[59 µM]; HP1b chromo inh: 32.3%; JMJD2A Tudor: 3.0%; BAZ2B inh: -16.1%

How did O=C1c2ccccc2C(=O)N1c1nccs1 do in these assays?
PLK1 PBD inh: 6.7%; HP1b chromo inh: 10.5%[57 µM]; JMJD2A Tudor: -9.7%; PI5P4K alpha inh: -1.9

What do the screens show for `CN1CCN(CCOCCOc2c(Cl)cc(Cl)cc2Cl)CC1`?
PLK1 PBD inh: 2.1%; HP1b chromo inh: 1.9%; JMJD2A Tudor: -26.7%; PI5P4K alpha inh: -11.9

How did Cc1ccc(C)c(OCC(=O)Nc2cc(C(=O)O)cc(C(=O)O)c2)c1 do in these assays?
PLK1 PBD inh: -5.1%; G9a inh: 44.7µM*; HP1b chromo inh: 0.8%; JMJD2A Tudor: -23.1%; PI5P4K alpha inh: -2.8; BAZ2B inh: -6.6%

Results for Cc1[nH][nH]c(=O)c1C(c1cc([N+](=O)[O-])ccc1O)c1c(C)[nH][nH]c1=O ?
PLK1 PBD inh: inconclusive; G9a inh: 21.6%; HP1b chromo inh: 10.9%; JMJD2A Tudor: -12.2%; PI5P4K alpha inh: -8.0; BAZ2B inh: -4.2%

What do the screens show for `COC(=O)Cn1c2[n+](c3ccccc31)CC(O)CS2` (configuration not stated)?
PLK1 PBD inh: -3.7%; G9a inh: -27.5%[59 µM]; HP1b chromo inh: 41.8%; JMJD2A Tudor: -4.4%; PI5P4K alpha inh: -3.0; BAZ2B inh: -0.8%

What do the screens show for `Clc1ccc(OCc2nn3c(-c4ccco4)nnc3s2)cc1`?
PLK1 PBD inh: 23.8µM*; G9a inh: inconclusive; HP1b chromo inh: -20.0%; JMJD2A Tudor: -19.9%[11.4 µM]; PI5P4K alpha inh: -25.9; BAZ2B inh: inconclusive

What do the screens show for `CCCCN1C[C@H](CO)Oc2cccc(F)c2S1(=O)=O`?
PLK1 PBD inh: -7.7%; HP1b chromo inh: 31.4%; JMJD2A Tudor: -14.4%; PI5P4K alpha inh: 4.9

What do the screens show for `Cc1ccc(NC(=S)NCCc2ccccc2)nc1`?
PLK1 PBD inh: -1.9%; G9a inh: 1.58µM*; HP1b chromo inh: 21.8%; JMJD2A Tudor: -20.0%; PI5P4K alpha inh: inconclusive; BAZ2B inh: -32.2%

What do the screens show for `S=c1[nH]nc(COc2ccccc2)n1/N=C/C(Cl)=C/c1ccccc1`?
PLK1 PBD inh: 23.8µM*; G9a inh: 9.5%[0.501 µM]; HP1b chromo inh: inconclusive; JMJD2A Tudor: inconclusive; BAZ2B inh: inconclusive

What do the screens show for `COC(=O)c1cccc(NC(=O)CN2CCN(c3ccc(OC)cc3)CC2)c1`?
PLK1 PBD inh: -0.3%; G9a inh: inconclusive; HP1b chromo inh: -1.2%; JMJD2A Tudor: inconclusive; PI5P4K alpha inh: -2.9; BAZ2B inh: -12.6%

What do the screens show for `CCOc1ccc(Cl)cc1C(c1c(C)[nH][nH]c1=O)c1c(C)[nH][nH]c1=O`?
PLK1 PBD inh: inconclusive; G9a inh: -12.8%; HP1b chromo inh: 24.4%; JMJD2A Tudor: -22.6%; PI5P4K alpha inh: 1.2; BAZ2B inh: -12.2%
